# Measured values taken from publication PMC7862700, “An all-to-all approach to the identification of sequence-specific readers for epigenetic DNA modifications on cytosine”.
# What was measured:
# Assay in all cases: DAPPL (digital affinity profiling via proximity ligation, sequencing); 10 mM Tris-HCl pH 7.5, 50 mM NaCl, 1 mM DTT, 4% glycerol, room temperature, 30 min; GST-TFs on glutathione beads, 16-mer random dsDNA library, 0.1% formaldehyde crosslink after washing; high values mean tight binding
# FLI1 = target: T1, FLI1 (Homo sapiens, UniProt Q01543 1-452); conditions: protein: recombinant; tags: N-terminal GST; dsDNA, one strand shown
# T1 sequence: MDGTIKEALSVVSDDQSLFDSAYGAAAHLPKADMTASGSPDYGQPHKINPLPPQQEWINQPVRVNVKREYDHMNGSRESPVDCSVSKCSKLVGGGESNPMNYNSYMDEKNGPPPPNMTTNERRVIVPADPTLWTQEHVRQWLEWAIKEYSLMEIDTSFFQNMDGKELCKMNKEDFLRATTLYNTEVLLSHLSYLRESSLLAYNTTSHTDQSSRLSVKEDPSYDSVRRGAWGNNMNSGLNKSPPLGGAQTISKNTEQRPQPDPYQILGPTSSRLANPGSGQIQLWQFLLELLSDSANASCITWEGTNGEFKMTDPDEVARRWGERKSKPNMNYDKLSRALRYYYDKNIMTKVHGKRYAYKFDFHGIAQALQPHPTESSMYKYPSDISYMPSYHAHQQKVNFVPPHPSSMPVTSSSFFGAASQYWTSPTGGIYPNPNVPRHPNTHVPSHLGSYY
# How it was run: (§1)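 Human transcription factors were made in yeast as GST fusions, captured on glutathione beads and barcoded with DNA. With a tag-only sample included, the pool was incubated with 200 nmole of a random double-stranded 16-mer DNA library in Tris/NaCl/DTT/glycerol buffer at room temperature for 30 min, then crosslinked with 0.1% formaldehyde after washing, ligated by proximity, amplified and sequenced. For binding signal, each hexamer's read frequency for a factor is divided by its frequency for the tag-only sample.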
# ELK1 = target: T2, ELK1 (Homo sapiens, UniProt P19419 1-428); conditions: protein: recombinant; tags: N-terminal GST; dsDNA, one strand shown
# T2 sequence: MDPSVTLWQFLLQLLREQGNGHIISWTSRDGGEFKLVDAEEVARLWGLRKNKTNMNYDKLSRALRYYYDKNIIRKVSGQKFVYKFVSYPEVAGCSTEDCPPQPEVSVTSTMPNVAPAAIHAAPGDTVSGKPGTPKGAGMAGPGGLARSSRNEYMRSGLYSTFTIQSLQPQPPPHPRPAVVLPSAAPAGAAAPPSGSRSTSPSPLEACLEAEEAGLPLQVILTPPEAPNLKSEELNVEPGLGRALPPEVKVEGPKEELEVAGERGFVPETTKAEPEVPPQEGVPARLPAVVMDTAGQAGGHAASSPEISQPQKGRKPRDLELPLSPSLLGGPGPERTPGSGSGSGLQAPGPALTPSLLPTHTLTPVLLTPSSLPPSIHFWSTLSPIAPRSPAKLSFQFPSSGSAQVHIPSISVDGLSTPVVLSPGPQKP
# How it was run: as §1
# GABPA = target: T3, GABPA (Homo sapiens, UniProt Q06546 1-454); conditions: protein: recombinant; tags: N-terminal GST; dsDNA, one strand shown
# T3 sequence: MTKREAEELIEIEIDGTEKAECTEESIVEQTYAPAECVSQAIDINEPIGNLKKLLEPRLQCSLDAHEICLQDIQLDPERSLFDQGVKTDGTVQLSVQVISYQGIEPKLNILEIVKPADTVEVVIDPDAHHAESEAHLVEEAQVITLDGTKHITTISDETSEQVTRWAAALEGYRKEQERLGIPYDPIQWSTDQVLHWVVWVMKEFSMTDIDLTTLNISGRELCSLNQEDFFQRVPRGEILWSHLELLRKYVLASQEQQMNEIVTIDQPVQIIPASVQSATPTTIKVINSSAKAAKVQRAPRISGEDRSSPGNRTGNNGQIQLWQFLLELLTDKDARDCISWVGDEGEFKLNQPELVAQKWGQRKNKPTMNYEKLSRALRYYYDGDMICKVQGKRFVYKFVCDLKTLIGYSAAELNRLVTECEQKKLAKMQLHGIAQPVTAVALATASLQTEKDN
# How it was run: as §1
# ERG = target: T4, ERG (Homo sapiens, UniProt P11308 1-479); conditions: protein: recombinant; tags: N-terminal GST; dsDNA, one strand shown
# T4 sequence: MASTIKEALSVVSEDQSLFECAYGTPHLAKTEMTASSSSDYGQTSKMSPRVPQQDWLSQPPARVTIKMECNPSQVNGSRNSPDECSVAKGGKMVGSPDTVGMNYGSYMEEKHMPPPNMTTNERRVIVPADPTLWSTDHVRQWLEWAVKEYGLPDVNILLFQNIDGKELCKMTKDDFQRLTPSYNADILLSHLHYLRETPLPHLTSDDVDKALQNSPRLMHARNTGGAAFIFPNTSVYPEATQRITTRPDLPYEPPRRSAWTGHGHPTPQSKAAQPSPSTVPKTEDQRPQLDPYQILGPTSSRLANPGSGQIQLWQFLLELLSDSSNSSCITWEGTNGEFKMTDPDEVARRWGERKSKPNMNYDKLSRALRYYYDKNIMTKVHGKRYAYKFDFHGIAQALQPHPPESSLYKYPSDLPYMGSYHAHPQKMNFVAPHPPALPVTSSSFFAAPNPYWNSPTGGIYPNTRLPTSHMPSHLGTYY
# How it was run: as §1
# ELF1 = ELF1 (Homo sapiens, UniProt P32519 1-619); conditions: protein: recombinant; tags: N-terminal GST; dsDNA, one strand shown
# How it was run: as §1
# EHF = target: T5, EHF (Homo sapiens, UniProt Q9NZC4 1-300); conditions: protein: recombinant; tags: N-terminal GST; dsDNA, one strand shown
# T5 sequence: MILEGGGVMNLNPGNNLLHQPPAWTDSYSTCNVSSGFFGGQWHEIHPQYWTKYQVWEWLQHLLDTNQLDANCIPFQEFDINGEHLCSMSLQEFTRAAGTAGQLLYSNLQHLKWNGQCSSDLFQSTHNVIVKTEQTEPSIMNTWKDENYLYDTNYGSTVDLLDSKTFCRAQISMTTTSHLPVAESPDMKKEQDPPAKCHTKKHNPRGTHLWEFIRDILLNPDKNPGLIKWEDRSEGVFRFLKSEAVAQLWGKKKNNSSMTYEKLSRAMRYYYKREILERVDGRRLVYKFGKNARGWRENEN
# How it was run: as §1
# SPI1 = SPI1 (Homo sapiens, UniProt P17947 1-270); conditions: protein: recombinant; tags: N-terminal GST; dsDNA, one strand shown
# How it was run: as §1
# SPIB = SPIB (Homo sapiens, UniProt Q01892 1-262); conditions: protein: recombinant; tags: N-terminal GST; dsDNA, one strand shown
# How it was run: as §1
# ELK3 = target: T6, ELK3 (Homo sapiens, UniProt P41970 1-407); conditions: protein: recombinant; tags: N-terminal GST; dsDNA, one strand shown
# T6 sequence: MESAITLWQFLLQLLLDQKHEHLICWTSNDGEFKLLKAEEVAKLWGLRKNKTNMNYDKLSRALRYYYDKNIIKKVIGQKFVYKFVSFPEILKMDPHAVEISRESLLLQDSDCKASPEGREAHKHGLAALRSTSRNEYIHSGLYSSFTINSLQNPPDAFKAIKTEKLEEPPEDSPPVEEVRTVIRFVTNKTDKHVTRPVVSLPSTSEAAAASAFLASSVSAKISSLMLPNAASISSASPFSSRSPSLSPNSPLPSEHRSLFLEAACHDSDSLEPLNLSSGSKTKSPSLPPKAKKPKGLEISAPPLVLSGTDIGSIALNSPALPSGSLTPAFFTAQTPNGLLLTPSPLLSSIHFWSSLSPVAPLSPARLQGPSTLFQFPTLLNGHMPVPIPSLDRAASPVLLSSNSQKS
# How it was run: as §1
# FEV = target: T7, FEV (Homo sapiens, UniProt Q99581 1-238); conditions: protein: recombinant; tags: N-terminal GST; dsDNA, one strand shown
# T7 sequence: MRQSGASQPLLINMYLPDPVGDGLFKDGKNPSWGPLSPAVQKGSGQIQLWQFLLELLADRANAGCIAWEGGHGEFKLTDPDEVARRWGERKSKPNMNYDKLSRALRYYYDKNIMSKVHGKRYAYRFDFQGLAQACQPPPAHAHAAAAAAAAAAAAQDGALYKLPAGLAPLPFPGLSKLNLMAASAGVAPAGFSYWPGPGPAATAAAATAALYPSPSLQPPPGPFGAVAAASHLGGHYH
# How it was run: as §1
# ETV5 = ETV5 (Homo sapiens, UniProt P41161 1-510); conditions: protein: recombinant; tags: N-terminal GST; dsDNA, one strand shown
# How it was run: as §1
# HSF1 = HSF1 (Homo sapiens, UniProt Q00613 1-529); conditions: protein: recombinant; tags: N-terminal GST; chain copies: 3; dsDNA, one strand shown
# How it was run: as §1
# SPIC = target: T8, SPIC (Homo sapiens, UniProt Q8N5J4 1-248); conditions: protein: recombinant; tags: N-terminal GST; dsDNA, one strand shown
# T8 sequence: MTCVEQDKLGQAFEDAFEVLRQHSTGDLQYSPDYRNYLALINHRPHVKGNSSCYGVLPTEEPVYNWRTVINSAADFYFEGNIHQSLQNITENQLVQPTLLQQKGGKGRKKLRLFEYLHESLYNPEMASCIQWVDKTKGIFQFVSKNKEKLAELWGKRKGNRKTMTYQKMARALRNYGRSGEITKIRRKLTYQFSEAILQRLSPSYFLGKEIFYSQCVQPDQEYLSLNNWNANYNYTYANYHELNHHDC
# How it was run: as §1
# ELF4 = ELF4 (Homo sapiens, UniProt Q99607 1-663); conditions: protein: recombinant; tags: N-terminal GST; dsDNA, one strand shown
# How it was run: as §1
# ELK4 = target: T9, ELK4 (Homo sapiens, UniProt P28324-2 1-405); conditions: protein: recombinant; tags: N-terminal GST; dsDNA, one strand shown
# T9 sequence: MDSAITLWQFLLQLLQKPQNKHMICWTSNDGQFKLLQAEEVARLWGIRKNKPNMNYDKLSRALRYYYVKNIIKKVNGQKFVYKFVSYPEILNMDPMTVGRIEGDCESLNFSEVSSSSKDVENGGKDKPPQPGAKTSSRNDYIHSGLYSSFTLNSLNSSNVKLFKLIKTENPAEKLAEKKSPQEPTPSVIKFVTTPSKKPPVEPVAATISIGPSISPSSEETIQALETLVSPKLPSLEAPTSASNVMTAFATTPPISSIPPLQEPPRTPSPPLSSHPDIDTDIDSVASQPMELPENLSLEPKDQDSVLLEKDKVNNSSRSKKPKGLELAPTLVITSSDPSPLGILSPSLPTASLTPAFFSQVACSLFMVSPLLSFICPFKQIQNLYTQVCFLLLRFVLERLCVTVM
# How it was run: as §1
# ETV2 = target: T10, ETV2 (Homo sapiens, UniProt O00321 1-342); conditions: protein: recombinant; tags: N-terminal GST; dsDNA, one strand shown
# T10 sequence: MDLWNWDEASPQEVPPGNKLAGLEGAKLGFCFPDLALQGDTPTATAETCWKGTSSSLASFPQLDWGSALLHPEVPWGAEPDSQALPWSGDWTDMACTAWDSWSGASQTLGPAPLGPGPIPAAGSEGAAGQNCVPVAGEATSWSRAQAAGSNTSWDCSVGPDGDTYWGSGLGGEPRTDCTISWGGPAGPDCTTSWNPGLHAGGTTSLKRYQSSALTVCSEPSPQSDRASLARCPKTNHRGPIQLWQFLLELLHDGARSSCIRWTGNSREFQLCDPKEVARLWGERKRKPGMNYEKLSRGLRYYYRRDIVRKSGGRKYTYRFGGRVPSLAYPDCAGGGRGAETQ
# How it was run: as §1
# ELF3 = target: T11, ELF3 (Homo sapiens, UniProt P78545 1-371); conditions: protein: recombinant; tags: N-terminal GST; dsDNA, one strand shown
# T11 sequence: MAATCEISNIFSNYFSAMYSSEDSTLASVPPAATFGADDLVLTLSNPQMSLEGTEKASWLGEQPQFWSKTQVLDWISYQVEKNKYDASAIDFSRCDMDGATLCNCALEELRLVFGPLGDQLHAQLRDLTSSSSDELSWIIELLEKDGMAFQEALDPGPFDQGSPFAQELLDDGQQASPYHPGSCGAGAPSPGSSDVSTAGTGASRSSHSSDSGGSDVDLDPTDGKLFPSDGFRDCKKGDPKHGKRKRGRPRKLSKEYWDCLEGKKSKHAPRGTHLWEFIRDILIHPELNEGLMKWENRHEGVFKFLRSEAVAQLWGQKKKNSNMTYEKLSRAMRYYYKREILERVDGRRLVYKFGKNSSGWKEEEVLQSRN
# How it was run: as §1
# CRX = CRX (Homo sapiens, UniProt O43186 1-299); conditions: protein: recombinant; tags: N-terminal GST; dsDNA, one strand shown
# How it was run: as §1
# ETV1 = ETV1 (Homo sapiens, UniProt P50549 1-477); conditions: protein: recombinant; tags: N-terminal GST; dsDNA, one strand shown
# How it was run: as §1
# Sequence of ELF1 (P32519 whole entry): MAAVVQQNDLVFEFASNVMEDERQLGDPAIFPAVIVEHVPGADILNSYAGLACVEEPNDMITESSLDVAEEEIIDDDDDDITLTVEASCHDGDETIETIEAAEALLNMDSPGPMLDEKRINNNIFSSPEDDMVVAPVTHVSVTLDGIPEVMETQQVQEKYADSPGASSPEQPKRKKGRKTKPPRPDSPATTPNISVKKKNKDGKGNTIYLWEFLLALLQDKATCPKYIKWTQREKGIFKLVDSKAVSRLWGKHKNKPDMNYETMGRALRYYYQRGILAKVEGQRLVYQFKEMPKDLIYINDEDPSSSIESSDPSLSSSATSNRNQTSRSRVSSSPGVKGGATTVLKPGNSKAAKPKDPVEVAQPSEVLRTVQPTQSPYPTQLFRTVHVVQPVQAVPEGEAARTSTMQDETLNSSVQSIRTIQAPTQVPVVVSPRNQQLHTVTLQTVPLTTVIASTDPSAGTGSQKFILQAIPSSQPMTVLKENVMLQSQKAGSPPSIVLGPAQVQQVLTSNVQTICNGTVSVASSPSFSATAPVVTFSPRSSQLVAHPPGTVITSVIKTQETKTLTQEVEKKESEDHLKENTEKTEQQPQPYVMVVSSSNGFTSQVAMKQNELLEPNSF
# Sequence of ELF4 (Q99607 whole entry): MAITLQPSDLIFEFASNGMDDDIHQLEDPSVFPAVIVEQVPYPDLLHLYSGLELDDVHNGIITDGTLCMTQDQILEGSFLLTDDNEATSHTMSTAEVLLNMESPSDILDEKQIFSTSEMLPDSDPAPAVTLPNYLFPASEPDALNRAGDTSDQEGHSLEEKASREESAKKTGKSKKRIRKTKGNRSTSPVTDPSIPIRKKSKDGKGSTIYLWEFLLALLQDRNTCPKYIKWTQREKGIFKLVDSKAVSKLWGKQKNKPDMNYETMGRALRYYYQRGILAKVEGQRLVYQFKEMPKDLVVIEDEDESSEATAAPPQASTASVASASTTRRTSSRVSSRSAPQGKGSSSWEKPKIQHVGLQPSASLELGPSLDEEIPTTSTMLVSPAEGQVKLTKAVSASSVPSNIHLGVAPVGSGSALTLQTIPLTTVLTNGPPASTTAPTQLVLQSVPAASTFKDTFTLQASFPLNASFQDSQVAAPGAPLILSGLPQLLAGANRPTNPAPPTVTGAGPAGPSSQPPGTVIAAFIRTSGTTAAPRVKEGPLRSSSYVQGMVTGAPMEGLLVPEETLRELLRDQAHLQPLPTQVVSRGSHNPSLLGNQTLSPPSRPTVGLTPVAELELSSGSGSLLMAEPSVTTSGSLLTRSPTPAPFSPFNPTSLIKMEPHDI
# Sequence of SPIB (Q01892 whole entry): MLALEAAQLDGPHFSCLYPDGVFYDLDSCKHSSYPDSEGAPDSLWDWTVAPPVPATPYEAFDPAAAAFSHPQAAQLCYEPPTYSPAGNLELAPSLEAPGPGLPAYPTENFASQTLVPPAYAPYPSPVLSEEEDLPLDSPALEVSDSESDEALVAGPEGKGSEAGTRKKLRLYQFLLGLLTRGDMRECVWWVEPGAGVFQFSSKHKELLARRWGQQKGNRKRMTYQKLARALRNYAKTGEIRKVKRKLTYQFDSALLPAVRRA
# Sequence of ETV1 (P50549 whole entry): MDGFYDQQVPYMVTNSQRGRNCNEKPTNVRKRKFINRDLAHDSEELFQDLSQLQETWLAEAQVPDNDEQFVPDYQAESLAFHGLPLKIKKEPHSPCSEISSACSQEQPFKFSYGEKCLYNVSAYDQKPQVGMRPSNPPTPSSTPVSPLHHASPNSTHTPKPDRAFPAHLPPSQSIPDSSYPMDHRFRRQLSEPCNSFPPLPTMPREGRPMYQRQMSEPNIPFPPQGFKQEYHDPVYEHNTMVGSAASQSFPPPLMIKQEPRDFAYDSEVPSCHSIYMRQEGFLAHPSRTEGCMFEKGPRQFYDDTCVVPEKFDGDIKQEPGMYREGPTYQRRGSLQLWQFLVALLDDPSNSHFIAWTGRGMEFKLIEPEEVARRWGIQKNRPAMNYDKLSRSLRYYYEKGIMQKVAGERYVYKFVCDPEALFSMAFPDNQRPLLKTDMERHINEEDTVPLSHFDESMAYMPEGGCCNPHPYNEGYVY
# Sequence of HSF1 (Q00613 whole entry): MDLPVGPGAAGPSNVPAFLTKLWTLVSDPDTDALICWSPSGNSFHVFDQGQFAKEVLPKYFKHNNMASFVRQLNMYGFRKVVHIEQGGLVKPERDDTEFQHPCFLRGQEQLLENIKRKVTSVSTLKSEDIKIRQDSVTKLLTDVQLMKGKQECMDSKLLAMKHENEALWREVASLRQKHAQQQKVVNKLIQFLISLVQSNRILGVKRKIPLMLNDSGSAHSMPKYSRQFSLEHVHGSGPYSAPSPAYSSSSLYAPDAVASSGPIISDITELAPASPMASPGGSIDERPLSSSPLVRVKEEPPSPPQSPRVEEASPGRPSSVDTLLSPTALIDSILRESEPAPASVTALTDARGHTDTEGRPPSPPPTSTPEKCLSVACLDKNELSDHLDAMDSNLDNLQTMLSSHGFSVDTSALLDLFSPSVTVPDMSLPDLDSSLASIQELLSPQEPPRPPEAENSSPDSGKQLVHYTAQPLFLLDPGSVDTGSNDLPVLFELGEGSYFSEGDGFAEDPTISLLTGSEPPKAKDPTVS
# Sequence of CRX (O43186 whole entry): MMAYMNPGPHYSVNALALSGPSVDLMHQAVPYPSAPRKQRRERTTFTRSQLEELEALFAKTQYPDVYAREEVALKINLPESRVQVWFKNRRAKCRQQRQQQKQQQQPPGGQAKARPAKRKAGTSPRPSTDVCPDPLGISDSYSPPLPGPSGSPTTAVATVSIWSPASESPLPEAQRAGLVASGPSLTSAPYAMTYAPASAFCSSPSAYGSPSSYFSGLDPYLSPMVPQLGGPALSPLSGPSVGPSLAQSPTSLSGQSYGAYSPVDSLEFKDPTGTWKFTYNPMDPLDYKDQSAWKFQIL
# Sequence of ETV5 (P41161 whole entry): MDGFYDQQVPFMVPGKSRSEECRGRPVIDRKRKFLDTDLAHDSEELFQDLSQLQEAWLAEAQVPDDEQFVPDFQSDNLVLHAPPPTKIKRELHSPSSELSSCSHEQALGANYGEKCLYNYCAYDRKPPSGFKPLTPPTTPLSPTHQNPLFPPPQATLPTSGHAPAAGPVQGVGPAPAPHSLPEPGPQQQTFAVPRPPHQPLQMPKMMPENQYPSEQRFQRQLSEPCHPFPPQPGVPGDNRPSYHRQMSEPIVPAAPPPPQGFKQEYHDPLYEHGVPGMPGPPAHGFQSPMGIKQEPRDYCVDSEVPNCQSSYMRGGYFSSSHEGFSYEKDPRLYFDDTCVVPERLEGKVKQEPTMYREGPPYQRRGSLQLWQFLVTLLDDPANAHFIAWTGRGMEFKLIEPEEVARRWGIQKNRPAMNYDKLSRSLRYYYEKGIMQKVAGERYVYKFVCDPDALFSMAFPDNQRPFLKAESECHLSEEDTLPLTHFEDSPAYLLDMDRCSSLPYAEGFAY
sequence,measurement,setting,value
AAATTG,binding signal,FLI1,"1.2 fold enrichment (6-mer frequency, TF over GST control)"
same,binding signal,ELK1,"1.23 fold enrichment (6-mer frequency, TF over GST control)"
same,binding signal,GABPA,"1.26 fold enrichment (6-mer frequency, TF over GST control)"
same,binding signal,ERG,"1.23 fold enrichment (6-mer frequency, TF over GST control)"
same,binding signal,ELF1,"1.22 fold enrichment (6-mer frequency, TF over GST control)"
same,binding signal,EHF,"1.28 fold enrichment (6-mer frequency, TF over GST control)"
same,binding signal,SPI1,"1.26 fold enrichment (6-mer frequency, TF over GST control)"
same,binding signal,SPIB,"1.25 fold enrichment (6-mer frequency, TF over GST control)"
same,binding signal,ELK3,"1.22 fold enrichment (6-mer frequency, TF over GST control)"
same,binding signal,FEV,"1.22 fold enrichment (6-mer frequency, TF over GST control)"
same,binding signal,ETV5,"1.26 fold enrichment (6-mer frequency, TF over GST control)"
same,binding signal,HSF1,"1.16 fold enrichment (6-mer frequency, TF over GST control)"
same,binding signal,SPIC,"1.16 fold enrichment (6-mer frequency, TF over GST control)"
same,binding signal,ELF4,"1.27 fold enrichment (6-mer frequency, TF over GST control)"
same,binding signal,ELK4,"1.2 fold enrichment (6-mer frequency, TF over GST control)"
same,binding signal,ETV2,"1.21 fold enrichment (6-mer frequency, TF over GST control)"
same,binding signal,ELF3,"1.33 fold enrichment (6-mer frequency, TF over GST control)"
same,binding signal,CRX,"1.05 fold enrichment (6-mer frequency, TF over GST control)"
same,binding signal,ETV1,"1.21 fold enrichment (6-mer frequency, TF over GST control)"
